# Measurements as given in ChEMBL document CHEMBL4513216, “Probing the Open Global Health Chemical Diversity Library for Multistage-Active Starting Points for Next-Generation Antimalarials” (ACS Infect Dis, 2020).
# In all, about 65,000 compounds went through this assay and about 2,100 (3.2%) showed an effect of 50% or more. The median lay at about -52%. This excerpt belongs to a sample that is enriched for strong results.
# Tested on: Plasmodium falciparum
# Assay: Screen against P. falciparum Asexual Blood Stage (ABS), at 5uM
# Assay type: functional, Dd2
# Settings: tested at 5 uM
row,SMILES,INHIBITION [%]
1,Fc1cc(Oc2ccc(C(F)(F)F)cn2)cc(F)c1CN1CCCC1,24.4
2,CC(Cn1ccnc1)NC(=O)N1CCN(Cc2ccncc2)CC1 (stereo unspecified),-125
3,CC(C)COc1cncc(N2CCCN(c3ncccn3)CC2)n1,-186
4,COCCN1CCOCC12CCN(C(=O)c1c[nH]c3ccccc13)CC2,-122
5,O=C(O)C1CCCN1c1nc(-c2ccc(Cl)c(Cl)c2)cc(C(F)(F)F)n1 (stereo unspecified),-8.45
6,Cn1ccnc1CN1CCC(F)(F)C2(CCN(c3cccnc3)C2)C1 (stereo unspecified),60.4
7,CN(Cc1ccco1)[C@@H]1CN(Cc2cnn(C)c2)[C@@H]2CCCO[C@H]12,27.3
8,CCC1CN(CC(=O)NCCN2CCCC2)c2ccccc2S1 (stereo unspecified),63.8
9,Cc1cc(C)c2cc(CNCc3ccccc3)c3nn(C)c(=O)n3c2c1,65.4
10,COCCN(C(=O)c1ccccn1)c1nc2c(s1)CCc1c-2cnn1C,6.99
11,CCC(C)Oc1ccc(CNCCNC(C)=O)cc1Cl (stereo unspecified),-29.5
12,Cc1n[nH]c(C)c1C1COCCN1C(=O)c1cccc(F)c1F (stereo unspecified),49.6
13,COC(=O)NCC(=O)N1CCC(c2cc3ccccc3[nH]2)CC1,-109
14,NC(=O)NCC(=O)N1C[C@@H]2CC[C@H]1CN(Cc1ccccc1)C2,-9.53
15,CC(C)NCC1(COc2ccccc2)C[C@@H](O)[C@@H](O)C1 (stereo partly specified),60.4
16,O=C1COC2(CCN(c3ncccn3)CC2)CN1,-86
17,Cc1ccc(C(=O)NC(CN2CCCC2=O)c2ccccc2)cn1 (stereo unspecified),-81.3
18,Cc1cnn(CC2CCCCN2C(=O)Cc2cn3ccsc3n2)c1 (stereo unspecified),-120
19,Cc1ccc(CN2CCC3(CCCN(Cc4ccc(F)c(F)c4)C3)C2)o1 (stereo unspecified),28.1
20,Cc1cc(C(=O)N2CCCC(n3cncn3)C2)no1 (stereo unspecified),66.7
21,O=C(c1nn[nH]c1Nc1ccc(Cl)cc1)N1CCCCCC1,23.3
22,O=c1occ(CN2CCCCCC2)c(O)c1CN1CCOCC1,-36
23,CS(=O)(=O)NCC1CCCCN1Cc1cccc(C#N)c1 (stereo unspecified),-92.3
24,Cc1cnn(C2CCCN(C(=O)c3cccc4c3OCO4)C2)c1 (stereo unspecified),-116
25,CNC(=O)c1cccc(CNC(C)c2cc(C)ccc2OC(F)F)c1 (stereo unspecified),60.1
26,CCCNc1ncc(-c2cc(C3CC3)nc(N)c2C#N)cn1,55.8

row,SMILES,INHIBITION [%]
1,COc1ccccc1OCCNCc1c(C(C)C)nn(C)c1N(C)C,60.1
2,CN1CCCC1CNC(=O)CCCOc1ccc(I)cc1 (stereo unspecified),59.8
3,Cn1nc(COCC2CC2)c2c1CCN(Cc1cccs1)C2,-41.4
4,Cc1noc(C)c1-c1cccc(C2CCN(S(=O)(=O)N(C)C)CC2)n1,-81.4
5,CCn1cc(CNCC(c2ccc(C)s2)N2CCOCC2)cn1 (stereo unspecified),65.7
6,Cc1csc(N2CCN(C(=O)C3(C#N)CCCC3)CC2)n1,-111
7,COc1ccc(F)c(-c2cc(C)nc(N)n2)c1,-23.9
8,CCOCC1CN(Cc2cccnc2OC)Cc2cnn(C)c21 (stereo unspecified),-60.6
9,c1ccc(C2=NOC3(CCN(Cc4c[nH]c5ccccc45)CC3)C2)cc1,36.1
10,NC(=O)c1cc(C2CCCN(CCCOc3ccc(F)cc3)C2)n[nH]1 (stereo unspecified),-96.5
11,Cc1nn(C)c(C)c1NC(=O)c1cccc(CN2CC[C@H](O)C2)c1,-133
12,O=C(NCc1ccnc(OCC(F)(F)F)c1)NCC1CCOC1 (stereo unspecified),-16
13,Cc1cc2c(cc1Cl)C=CC1(CCN(CC(=O)NC3CCCC3)CC1)O2,32.7
14,Cc1nn(C)c2c(NCc3ccc(F)cc3)nc(C3CC3)nc12,40.3
15,CCn1cc(NC(=O)CCc2ccc3c(c2)OCCCO3)cn1,-127
16,O=S(=O)(Cc1ccccc1CN1CC[C@H](CO)[C@H](O)C1)c1ccccc1,16.9
17,CCc1cc(N2C[C@H](C3CC3)[C@@H](N)C2)nc(N2CCOCC2)n1,-73.7
18,Cc1cc(C[C@@H]2CCC[C@H]2NCc2cc(F)ccc2F)on1,20.7
19,CCCNC(=O)c1cccc(CNCc2csc(C(C)C)n2)c1,-48.2
20,CCS(=O)(=O)NCc1nc(C)cc(N2CCCCC2)n1,-38.7
21,CC(C)CC(NCc1cccs1)c1ccccn1 (stereo unspecified),-21.4
22,Cc1cccc(CN(Cc2ccccn2)S(=O)(=O)N(C)C)c1,-25.3
23,Cc1nc2cc(C3CCN(Cc4cccc(F)c4F)C3)nn2c(O)c1C.O=C(O)CC(O)(CC(=O)O)C(=O)O (stereo unspecified),59.6
24,COCc1noc(CNc2nc(C3CCCC3)nc3c2CCNCC3)n1,27.3
25,c1cc(-c2cncnc2)cc(-c2ccn(CC3CCNC3)n2)c1 (stereo unspecified),13.9
